The panel holds about 79,000 compounds, 15% with a hit somewhere; the sample as a whole holds those more often. Activity calls are given as the source filed them. No stated cut-off is given here; in the data, active means growth inhibition above about 70%; inactive means the rest. Where a SMILES comes first, the peptide text is derived from it. The star is where a group is joined. Boc = CC(C)(C)OC(=O)*; OBn = c1ccc(CO*)cc1
Assay: NCI Yeast Anticancer Drug Screen. Data for the rad50 strain (AID 155);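 further: 0% = growth of vehicle-only cultures of the same strain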
Conditions: S. cerevisiae rad50 strain growth inhibition; at 50.0 µM; active compounds read high
Method in brief: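 Relative growth inhibition (compound vs vehicle) was measured in yeast with a defined repair-gene alteration.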
With `C/C=C/C1OCC(C)(C)CO1` the growth inhibition was -0.8% (inactive).
For `CCOC(=O)C(C(=O)OCC)C(C)(C)C`, the growth inhibition was -96.7% (inactive).
In the case of `O=C1C(=O)C(CCc2ccccc2)C(=O)/C1=C\c1ccccc1` (stereo not given), the growth inhibition is reported as 4.4% (inactive).
With `O=C(O)C(=O)O.[Co+3].[NH-]C(Cc1ccccc1)C(=O)[O-].[NH-]CCN(CC[NH-])CC[NH-]` (stereo not given) the growth inhibition was 28.2% (inactive).
With `O=C(O)CCc1c[nH]c(=S)[nH]1` the growth inhibition was 10% (inactive).
With `Cc1c([N+](=O)[O-])cc(C(C)(C)C)c(OC(=O)C(Cl)(Cl)Cl)c1[N+](=O)[O-]` the growth inhibition was 58.3% (inactive).
For `COc1cc(NCCC(=O)O)c2ncccc2c1`, the growth inhibition was -25.1% (inactive).
For `CC(=O)OCCOC1c2ccccc2-c2ccccc21`, the growth inhibition was 7.1% (inactive).
For `COc1ccc2c(c1)N1CCc3cc(OC)c(OC)cc3C1C2` (stereo not given), the growth inhibition was 15.8% (inactive).
In the case of `O=C(Nc1cccc2c1C(=O)c1cc(Cl)ccc1C2=O)c1ccccc1`, the growth inhibition is reported as -2.7% (inactive).
In the case of `O=c1c(CN(CCO)CCO)c(-c2ccccc2)sc2ccccc12`, the growth inhibition is reported as -3.45% (inactive).
With `CCOP(=O)(OCC)C1=C(P(=O)(OCC)OCC)C(F)(F)C1(F)F` the growth inhibition was -9.35% (inactive).
For `C(=Nc1ccc2c(c1)Cc1ccccc1-2)c1ccc2c(c1)OCO2`, the growth inhibition was 8.75% (inactive).
For `CCCCOB(OCCCC)Oc1c(C(C)(C)C)cc(C)cc1C(C)(C)C`, the growth inhibition was 1.5% (inactive).
In the case of `CC1=CCC2N=C(c3ccccc3)CC2(C)C1=O` (stereo not given), the growth inhibition is reported as 27.4% (inactive).
With `COc1c2cc(C(C)(C)C)cc1CSCc1cc(C(C)(C)C)cc(c1OC)CCCCC2` the growth inhibition was -1.25% (inactive).
In the case of `O=C(N/N=C/C=C/c1ccccc1)c1ccccc1O`, the growth inhibition is reported as -1.8% (inactive).
With `Oc1cc(CN2CCOCC2)c(O)c(CN2CCOCC2)c1CN1CCOCC1` the growth inhibition was 5.25% (inactive).
In the case of `c1ccc2c(c1)c1ccccc1c1c3ccccc3c3ccccc3c21`, the growth inhibition is reported as -10.9% (inactive).
For `Clc1ccc(SCCCCSc2ccc(Cl)cc2)cc1`, the growth inhibition was 8.05% (inactive).
For `CCCCNC(=O)Oc1cccc2ccccc12`, the growth inhibition was 4.3% (inactive).
In the case of `NC(=O)C(=CN1C(=O)/C(=C/c2ccccc2O)SC1=S)C(N)=O`, the growth inhibition is reported as -21.6% (inactive).
With `COCC(C)(CO)CC(C)CO` (stereo not given) the growth inhibition was -13% (inactive).
With `Cc1cn(C2CC3OP(=O)(OCc4ccccc4)OCC3O2)c(=O)[nH]c1=O` (stereo not given) the growth inhibition was 5.35% (inactive).
With `NC(=O)SCC(=O)Nc1ccc2cccc3c2c1CC3` the growth inhibition was 66.2% (inactive).
With `CSC1=C(CCC(C)CCCC(C)CCCC(C)CCCC(C)CCCC(C)CCCC(C)C)C(=O)c2sccc2C1=O` (stereo not given) the growth inhibition was 15.7% (inactive).
For `O=CNC1CCCCC1c1ccc(C2CCCCC2NC=O)cc1` (stereo not given), the growth inhibition was -12.1% (inactive).
In the case of `Nc1ccccc1OCCOCCOc1ccccc1N`, the growth inhibition is reported as -31.9% (inactive).
For `CC1C2=C(CCCC2=O)O/C1=N\O` (stereo not given), the growth inhibition was 11.4% (inactive).
In the case of `COc1ccccc1C(O)c1ccccc1` (stereo not given), the growth inhibition is reported as 9.6% (inactive).
For `O=C(CCc1nnc2s/c(=C\c3ccccc3)c(=O)n12)Nc1cc(Cl)ccc1Cl`, the growth inhibition was -30.9% (inactive).
With `Cc1ccc2ccccc2[n+]1CC(=O)c1ccc2c(c1)OCO2` the growth inhibition was -3% (inactive).
With `CC1(C)OC(=O)C(=Cc2ccc(O)cc2)C(=O)O1` the growth inhibition was -20.9% (inactive).
With `COC(=O)C(C)(NC(=O)C(CC(=O)OC(C)(C)C)NC(=O)OC(C)(C)C)c1ccccc1` (stereo not given) the growth inhibition was 41.5% (inactive).
With `CC(=O)/C(=C\n1c(=S)[nH]c2ccc([N+](=O)[O-])cc21)C(=O)Nc1ccccc1C` the growth inhibition was 2.1% (inactive).
In the case of `N#Cc1cccc2c(S(=O)(=O)O)cccc12`, the growth inhibition is reported as -12.9% (inactive).
For `c1ccc2cc3c(cc2c1)OP1(=NP2(=NP4(=N1)Oc1cc5ccccc5cc1O4)Oc1cc4ccccc4cc1O2)O3`, the growth inhibition was 67.7% (inactive).
With `CC(C)CC(NC(=O)OC(C)(C)C)C(=O)NC(CCC(=O)OCc1ccccc1)C(N)=O` (stereo not drawn) (Boc-Leu-Glu(OBn)-NH2; configuration not given here) the growth inhibition was 19.1% (inactive).
For `N#CC(c1ccccc1)N1CCCN(C(C#N)c2ccccc2)C1c1ccccc1O` (stereo not given), the growth inhibition was 31.4% (inactive).
For `CN(N=O)C(=O)NC(C=O)C(O)C(O)C(O)CO` (stereo not given), the growth inhibition was 5.25% (inactive).

Assay: NCI Yeast Anticancer Drug Screen. Data for the mec2-1 strain (AID 157)
Conditions: S. cerevisiae mec2-1 strain, at 50.0 µM, active compounds read high
Method in brief: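 Growth inhibition is read against vehicle-treated controls after compound exposure of the mec2-1 yeast strain, which is defective in DNA damage repair or cell cycle control.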
With `C/C=C/C1OCC(C)(C)CO1` the growth inhibition was 22.9% (inactive).
For `CCOC(=O)C(C(=O)OCC)C(C)(C)C`, the growth inhibition was -18.3% (inactive).
With `O=C1C(=O)C(CCc2ccccc2)C(=O)/C1=C\c1ccccc1` (stereo not given) the growth inhibition was 17.6% (inactive).
For `O=C(O)C(=O)O.[Co+3].[NH-]C(Cc1ccccc1)C(=O)[O-].[NH-]CCN(CC[NH-])CC[NH-]` (stereo not given), the growth inhibition was 15.8% (inactive).
With `O=C(O)CCc1c[nH]c(=S)[nH]1` the growth inhibition was 3.75% (inactive).
In the case of `Cc1c([N+](=O)[O-])cc(C(C)(C)C)c(OC(=O)C(Cl)(Cl)Cl)c1[N+](=O)[O-]`, the growth inhibition is reported as 72.5% (active).
With `COc1cc(NCCC(=O)O)c2ncccc2c1` the growth inhibition was -19.2% (inactive).
In the case of `CC(=O)OCCOC1c2ccccc2-c2ccccc21`, the growth inhibition is reported as -2.75% (inactive).
In the case of `COc1ccc2c(c1)N1CCc3cc(OC)c(OC)cc3C1C2` (stereo not given), the growth inhibition is reported as -5.15% (inactive).
In the case of `O=C(Nc1cccc2c1C(=O)c1cc(Cl)ccc1C2=O)c1ccccc1`, the growth inhibition is reported as 0.1% (inactive).
In the case of `O=c1c(CN(CCO)CCO)c(-c2ccccc2)sc2ccccc12`, the growth inhibition is reported as -24.6% (inactive).
For `CCOP(=O)(OCC)C1=C(P(=O)(OCC)OCC)C(F)(F)C1(F)F`, the growth inhibition was -5% (inactive).
For `C(=Nc1ccc2c(c1)Cc1ccccc1-2)c1ccc2c(c1)OCO2`, the growth inhibition was -10.1% (inactive).
In the case of `CCCCOB(OCCCC)Oc1c(C(C)(C)C)cc(C)cc1C(C)(C)C`, the growth inhibition is reported as -14.2% (inactive).
For `CC1=CCC2N=C(c3ccccc3)CC2(C)C1=O` (stereo not given), the growth inhibition was 21.6% (inactive).
In the case of `COc1c2cc(C(C)(C)C)cc1CSCc1cc(C(C)(C)C)cc(c1OC)CCCCC2`, the growth inhibition is reported as -3.4% (inactive).
In the case of `O=C(N/N=C/C=C/c1ccccc1)c1ccccc1O`, the growth inhibition is reported as 43% (inactive).
With `Oc1cc(CN2CCOCC2)c(O)c(CN2CCOCC2)c1CN1CCOCC1` the growth inhibition was 7.45% (inactive).
For `c1ccc2c(c1)c1ccccc1c1c3ccccc3c3ccccc3c21`, the growth inhibition was -14.6% (inactive).
For `Clc1ccc(SCCCCSc2ccc(Cl)cc2)cc1`, the growth inhibition was -6.7% (inactive).
With `CCCCNC(=O)Oc1cccc2ccccc12` the growth inhibition was -6.8% (inactive).
With `NC(=O)C(=CN1C(=O)/C(=C/c2ccccc2O)SC1=S)C(N)=O` the growth inhibition was 2.9% (inactive).
With `COCC(C)(CO)CC(C)CO` (stereo not given) the growth inhibition was -25.8% (inactive).
For `Cc1cn(C2CC3OP(=O)(OCc4ccccc4)OCC3O2)c(=O)[nH]c1=O` (stereo not given), the growth inhibition was 7.1% (inactive).
For `NC(=O)SCC(=O)Nc1ccc2cccc3c2c1CC3`, the growth inhibition was 60.3% (inactive).
In the case of `CSC1=C(CCC(C)CCCC(C)CCCC(C)CCCC(C)CCCC(C)CCCC(C)C)C(=O)c2sccc2C1=O` (stereo not given), the growth inhibition is reported as 13.6% (inactive).
With `O=CNC1CCCCC1c1ccc(C2CCCCC2NC=O)cc1` (stereo not given) the growth inhibition was 9.1% (inactive).
In the case of `Nc1ccccc1OCCOCCOc1ccccc1N`, the growth inhibition is reported as -2.65% (inactive).
With `CC1C2=C(CCCC2=O)O/C1=N\O` (stereo not given) the growth inhibition was -6.85% (inactive).
With `COc1ccccc1C(O)c1ccccc1` (stereo not given) the growth inhibition was -30.4% (inactive).
For `O=C(CCc1nnc2s/c(=C\c3ccccc3)c(=O)n12)Nc1cc(Cl)ccc1Cl`, the growth inhibition was -1.6% (inactive).
With `Cc1ccc2ccccc2[n+]1CC(=O)c1ccc2c(c1)OCO2` the growth inhibition was -23.2% (inactive).
In the case of `CC1(C)OC(=O)C(=Cc2ccc(O)cc2)C(=O)O1`, the growth inhibition is reported as -9.45% (inactive).
With `COC(=O)C(C)(NC(=O)C(CC(=O)OC(C)(C)C)NC(=O)OC(C)(C)C)c1ccccc1` (stereo not given) the growth inhibition was 16% (inactive).
With `CC(=O)/C(=C\n1c(=S)[nH]c2ccc([N+](=O)[O-])cc21)C(=O)Nc1ccccc1C` the growth inhibition was -44.8% (inactive).
With `N#Cc1cccc2c(S(=O)(=O)O)cccc12` the growth inhibition was 4.5% (inactive).
In the case of `c1ccc2cc3c(cc2c1)OP1(=NP2(=NP4(=N1)Oc1cc5ccccc5cc1O4)Oc1cc4ccccc4cc1O2)O3`, the growth inhibition is reported as 28.1% (inactive).
In the case of `CC(C)CC(NC(=O)OC(C)(C)C)C(=O)NC(CCC(=O)OCc1ccccc1)C(N)=O` (stereo not drawn) (Boc-Leu-Glu(OBn)-NH2; configuration not given here), the growth inhibition is reported as -8.9% (inactive).
For `N#CC(c1ccccc1)N1CCCN(C(C#N)c2ccccc2)C1c1ccccc1O` (stereo not given), the growth inhibition was -8.65% (inactive).
In the case of `CN(N=O)C(=O)NC(C=O)C(O)C(O)C(O)CO` (stereo not given), the growth inhibition is reported as -23.4% (inactive).

Reference: PubChem BioAssay (NCI)
